This experiment in a line: NCI Yeast Anticancer Drug Screen. Data for the rad50 strain (AID 155).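 Further: 0% = growth of vehicle-only cultures of the same strain.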 Conditions: S. cerevisiae rad50 strain growth inhibition, active compounds read high. How it is done: Growth inhibition of yeast strains with defined genetic alterations is measured as a screen for potential anti-cancer activity. Selected strains with alterations in DNA damage repair or cell cycle control were exposed to compounds and growth inhibition was measured relative to vehicle treated controls. The strain used in this assay is rad50

Setting [1] is: at 5.0 µM (retest, dose inferred, filed as 0.5).
The mark [2] stands for this setting: at 50.0 µM (retest, dose inferred, filed as 5.0).

For seven molecules, growth inhibition results are on record in PubChem BioAssay (NCI).

The panel holds about 79,000 compounds, 15% with a hit somewhere; the sample as a whole holds those more often. A number with no mark means an inactive call. Activity calls are given as the source filed them. No stated cut-off is given here; in the data, active means growth inhibition above about 70%; inactive means the rest.

Take `CC1=C(N2CC2)C(=O)c2ccccc2C1=O`: the growth inhibition is, setting by setting: (at 1.2 µM) 1%; (at 3.7 µM) 1%; under setting [1], -103%; (at 11.0 µM) 23%; (at 33.0 µM) 70% (active); under setting [2], 84% (active). Further, the growth inhibition (at 50.0 µM) is 53.7% and the growth inhibition (at 100.0 µM) was 97% (active).

As to `Cc1c([N+](=O)[O-])oc2ccc3ccccc3c12`, the growth inhibition reads like this: (at 1.2 µM) 26%; (at 3.7 µM) 48%; under setting [1], 70% (active); (at 11.0 µM) 69%; (at 33.0 µM) 88% (active); under setting [2], 90% (active). In addition, the growth inhibition is 87% (active) (at 50.0 µM) and 92% (active) (at 100.0 µM).

In the case of `CSc1ccccc1[As](C)C`, the growth inhibition is 7% (at 1.2 µM); -15% (at 3.7 µM); 96% (active) under setting [1]; 86% (active) (at 11.0 µM); 98% (active) (at 33.0 µM); 99% (active) under setting [2]. Besides, the growth inhibition was 99.3% (active) (at 50.0 µM) and 99% (active) (at 100.0 µM).

With `Cn1cnc(N)c1C(=N)[Se]`, the growth inhibition by setting is: (at 1.2 µM) 27%; (at 3.7 µM) 59%; under setting [1], -44%; (at 11.0 µM) 93% (active); (at 33.0 µM) 95% (active); under setting [2], 89% (active). The growth inhibition was 96.5% (active) (at 50.0 µM) and 93% (active) (at 100.0 µM).

Regarding `O=P(CCCCP(=O)(c1ccccc1)c1ccccc1)(c1ccccc1)c1ccccc1.[Cl][Sn]([Cl])([c]1ccccc1)[c]1ccccc1`, the growth inhibition (at 1.2 µM) is 26%; the growth inhibition (at 3.7 µM) is 24%; the growth inhibition under setting [1] is 66%; the growth inhibition (at 11.0 µM) was 82% (active); the growth inhibition (at 33.0 µM) is 97% (active); the growth inhibition under setting [2] was 98% (active). In addition, the growth inhibition (at 50.0 µM) was 85.7% (active) and the growth inhibition (at 100.0 µM) was 97% (active).

On to `CCC(=O)C(CCN1CCC2(CCCc3ccccc32)CC1)(c1ccccc1)c1ccccc1`, for which the growth inhibition is -2% under setting [1], 89% (active) under setting [2] and 98.4% (active) (at 50.0 µM).

For `CC(CCS(C)(=O)=O)([N+](=O)[O-])[N+](=O)[O-]`, the growth inhibition runs as follows: under setting [1], 48%; under setting [2], 99% (active); (at 50.0 µM) 55.2%.
